Our source for the growth values is PubChem BioAssay (NCI).

This is part of a sample that, as a whole, favours compounds with a hit. Of some 83,000 tested, about 20% had one in any assay.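 Cells were grown in 96-well plates and exposed to the test compound at a single concentration for 48 hours; results are reported as percent growth, with values below 10 considered active.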 Values without a mark were called inactive. Active and inactive are the calls of the source.

In the test the test system is MDA-MB-468 breast. Put plainly: NCI-60 one-dose screen, 48 h (100 = growth as untreated, 0 = no growth, -100 = all killed). Particulars: 10 µM unless noted.
`CCC1CCc2nc3sc(C(=O)Nc4cccc(C)c4)c(N)c3cc2C1` (stereo not given): the growth was 44.5%.
Then `COc1ccc(-c2nc3sc(-c4cc(OC)c(OC)c(OC)c4)nn3c2/C=C2/C(=O)Nc3ccc(F)cc32)cc1`, with -65.3% (active); and `CCCCC(=O)Nc1ncc(Cc2ccc(Cl)cc2)s1`, with 26.2%.
The value for `Fc1ccc([C@@H]2CCNC[C@H]2COc2ccc3c(c2)OCO3)cc1` was 36.1%; that for `CN(C)c1ccc2c(c1)/C(=N/O)c1ccccc1-2` was 76.9%.
Regarding `COc1cc(/C=C/C(=O)/C=C/c2cc3ccc(Cl)cc3n(Cc3ccccc3)c2=O)ccc1O`, the growth was -42.8% (active).
In the case of `Fc1ccc(Cc2ccc(F)cc2)cc1`, the growth is 104%.
On to `N/C(=N\S(=O)(=O)c1ccccc1)Nc1nc2ccccc2s1`, for which the growth is 91%.
On to `CC(C)c1cccc(C#N)c1`, for which the growth is 99.4%.
The value for `COc1ccc(OC)c(CCn2cncc2-c2c[nH]c3ccccc23)c1` was 41%; that for `C=C1CCC2C(C)(COC(=O)CC)C(OC(=O)CC)CCC2(C)C1C/C=C1/C(=O)OCC1OC(=O)CC` (stereo not given) was -48.5% (active); that for `N[C@@H](Cc1ccccc1)[C@@H](O)C(=O)NCc1ccc(F)cc1` was 114%.
Consider `N=c1c2cc(-c3ccccc3)oc2ncn1/N=C/c1ccc(Br)cc1`, for which the growth was 68.3%.
Take `Cc1cccc2c1C[C@@]1(C2=O)C(c2ccc(C(C)(C)C)cc2)=NOS1=O` (stereo not given in full): the growth is 88.2%.
Then `Cc1ccccc1/C=C/c1nn2c(-c3ccoc3C)nnc2s1`, with 91.7%.
Consider `O=c1[nH]cc(Cl)cc1O`, for which the growth was 108%.
Then `Cc1ccc2sc3c(NCCCNCCO)nc4ccccc4c3c(=O)c2c1`, with 42.5%.
`COc1ccc(-c2cc(-c3ccc(Cl)cc3)nc3nc(N)nn23)cc1`: the growth was 78.5%.
Then `C=CCn1c(SCC(=O)Nc2ccc(C(=O)/C=C/c3cc(OC)c(OC)c(OC)c3)cc2)nnc1-c1ccc(OC)cc1`, with -26.5% (active).
As to `COc1cc(-c2cc(-c3ccc(Nc4ncnc5cc(Cl)ccc45)cc3)nc(N3CCN(C)CC3)n2)cc(OC)c1OC`, the growth is 105%.
On to `COc1ccc2cc(-c3ccnc4c(N=Nc5ccc(Cl)cc5)c(N)nn34)ccc2c1`, for which the growth is 98.8%.
In the case of `N#CC1=C(N)Oc2c(cnn2-c2ccc([N+](=O)[O-])cc2[N+](=O)[O-])C1c1ccccc1` (stereo not given), the growth is 87.7%.
As for `Cc1ccc(Cn2cc(COc3ccc4c5ccnc(C)c5n(CCCc5ccccc5)c4c3)nn2)cc1`, the growth is 99%.
Then `O=[N+]([O-])c1ccc(-c2cc3c(Nc4ccc(Sc5nc6ccccc6s5)c(Cl)c4)ncnc3s2)cc1`, with 26.1%; and `COc1ccc(-n2c(=O)n(-c3ccc(-c4nc5ccc(F)cc5s4)cc3)c(=O)c3cccnc32)cc1`, with 121%; and `O=C1N=NC2=C1c1c3ccccc3c(O)n1CC2`, with 96.6%.
The value for `Cc1ccc(-c2csc(N/N=C/c3cccs3)n2)cc1` was 65.1%; that for `O=C1Nc2ccccc2/C1=C\c1nc(-c2ccccc2F)n2ccccc12` was 8.76% (active); that for `O=C1/C=C/[C@@H](O)[C@@H]2C[C@@H](O)C[C@H]2/C=C/CCCCO1` was -36.1% (active).
Then `CN1CCN(CCCOc2ccc3nc(Nc4ccc(Cl)c(C(F)(F)F)c4)ccc3c2)CC1`, with 69.5%; and `CC1(C)CCC(S(=O)(=O)c2ccc3c(c2)/C(=N\O)c2cc(S(=O)(=O)N4CCC(O)(c5cccc(C(F)(F)F)c5)CC4)ccc2-3)CC1`, with -78.4% (active).
As to `CCSc1nc(-c2ccco2)n2nc(-c3ccco3)cc2n1`, the growth is -67.7% (active).
Turning to `CC(C)=CC(=O)OC(=O)C=C(C)C`, the growth is 92.9%.
Consider `CNC(=O)c1cc(Oc2ccc3c(c2)sc2nc(-c4ccc(OC)cc4)cn23)ccn1`, for which the growth is 16.8%.
For the compound `Brc1ccc2c(c1)-c1ccccc1C1=NCCN12`, the growth was -45% (active).
For the compound `COc1ccc(/C=C/C(=O)c2ccc(-n3cc(CN4CCN(c5cc6c(cc5F)c(=O)c(C(=O)O)cn6C5CC5)CC4)nn3)cc2)cc1`, the growth is 26.3%.
As to `COc1ccc(C2=NN(c3ccc(S(N)(=O)=O)cc3)C(c3cn(-c4ccccc4)nc3-c3ccc(Cl)cc3)C2)cc1` (stereo not given), the growth was 106%.
The value for `COc1ccc2c(c1)nc(N)c1c3cccnc3cn21` was 13.4%; that for `Cc1nc2ccccc2c(/C=C/c2ccc(Cl)cc2)c1C(=O)/C=C/c1ccccc1` was 12.7%; that for `CCn1nc(C#Cc2c(C)ccc3c(Nc4ccc(Cl)cc4)nccc23)c2c(N)ncnc21` was 27.1%.
